CtBP-E1A blk = inhibitors of CtBP/E1A interaction. actives 0.49% (n = 340,000). activity change, % (test concentration not listed). AlphaScreen GST-E1A/His-CtBP binding, 1536-well; stronger effect = lower value. AID 651724; in the data active means activity change below about -65%; inconclusive means mostly about -30% to -63%; further: on the % scale 0 is the no-effect control and ±100 the full control effect
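In 5 uL wells, 23 nL compound meets equimolar GST-E1A and His-CtBP (5X stock 125 nM each) for 2 h, 37 °C. Beads (5X, 50 ug/mL) then 1 h, 37 °C, dark.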
RORgamma inh = inhibitors of mouse ROR gamma transcriptional activity; Drosophila S2 Gal4-RORgamma UAS-luciferase reporter, 20 h; P51450; AID 2551; actives 5.4% (n = 310,000); Potency, µM (top dose mostly 53.6 µM), without a hit: at the highest dose activity change, negative = inhibition, hits mostly inhibitors; further: potency means the concentration at half of the fitted maximal effect; on the % scale 0 is the no-effect control and ±100 the full control effect; nearly all actives have a fitted effect of over 60% in size
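Luciferase reporter read in Schneider cells carrying Gal4-RORγ (mouse) and UAS-Photinus luciferase; cells given compound 1 h before 700 uM copper sulfate induction, then incubated 20 h at ambient temperature.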
VP16 counter = counter-screen for ROR gamma inhibitors: Gal4-VP16 reporter; Drosophila S2 Gal4-VP16 UAS-luciferase, luminescence, 20 h; Potency, µM (series often up to 53.6 µM), without a hit: at the top dose activity, negative = inhibition, hits mostly inhibitors; actives 3.5% (n = 310,000); AID 2546;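 further: Gal4-VP16 expression switched on by copper sulfate through the metallothionein promoter; potency means the concentration at half of the fitted maximal effect; on the % scale 0 is the no-effect control and ±100 the full control effect; nearly all actives have a fitted effect of over 50% in size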
p53 reactivation = restores transcriptional activity of mutant p53; H1299 p53-A138V BP100-luciferase reporter, luminescence, 24 h; Potency, µM (top dose mostly 92.2 µM), inactives show top-dose activity change, positive = activation, hits mostly activators; actives 0.063% (n = 320,000); further: potency means the concentration at half of the fitted maximal effect; % of control where 0% means no effect; nearly all actives have a fitted effect of over 45% in size
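H1299 (p53-null), stable ts p53-A138V + BP100-Luc; 1000 cells/well, Opti-MEM/10% FBS; cpd 4 pt, 1:5; 24 h, 37 deg C, 5% CO2; detection reagent 10 min RT; luminescence.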
Six1-Eya2 inh = Six1/Eya2 interaction inhibition; Q15475+O00167; AlphaScreen GST-Six1/His-Eya2 binding, biochemical; stronger effect = lower value; activity change, % (test concentration not listed); actives 0.56% (n = 360,000); in the data active means activity change below about -65%; inconclusive means mostly about -30% to -63%; further: on the % scale 0 is the no-effect control and ±100 the full control effect
Target sequence (O00167 whole entry, looked up): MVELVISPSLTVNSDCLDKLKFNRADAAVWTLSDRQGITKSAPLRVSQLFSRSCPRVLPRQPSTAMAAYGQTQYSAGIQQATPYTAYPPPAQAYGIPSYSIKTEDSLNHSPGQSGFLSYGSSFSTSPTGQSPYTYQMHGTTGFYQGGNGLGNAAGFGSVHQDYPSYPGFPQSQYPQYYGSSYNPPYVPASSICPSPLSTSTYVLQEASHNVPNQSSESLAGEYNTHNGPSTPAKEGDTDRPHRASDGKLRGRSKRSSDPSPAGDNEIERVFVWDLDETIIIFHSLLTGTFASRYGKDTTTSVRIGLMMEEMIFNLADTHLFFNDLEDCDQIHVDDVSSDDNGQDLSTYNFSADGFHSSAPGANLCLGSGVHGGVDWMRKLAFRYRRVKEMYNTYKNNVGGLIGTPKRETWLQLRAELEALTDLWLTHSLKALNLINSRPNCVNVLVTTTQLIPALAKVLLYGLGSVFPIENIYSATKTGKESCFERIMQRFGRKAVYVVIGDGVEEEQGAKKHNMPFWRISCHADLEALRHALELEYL
Target sequence (Q15475 whole entry, looked up): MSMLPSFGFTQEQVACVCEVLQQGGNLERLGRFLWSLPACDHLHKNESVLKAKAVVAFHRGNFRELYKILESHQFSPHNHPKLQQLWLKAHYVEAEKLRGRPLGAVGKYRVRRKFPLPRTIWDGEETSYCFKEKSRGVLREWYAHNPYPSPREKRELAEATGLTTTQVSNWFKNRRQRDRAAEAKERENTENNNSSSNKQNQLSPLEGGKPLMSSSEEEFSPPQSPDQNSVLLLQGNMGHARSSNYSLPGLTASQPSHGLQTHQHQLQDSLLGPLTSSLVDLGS
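Homogeneous AlphaScreen proximity assay pairing GST-Six1 with His-tagged Eya2 (added as 5X mix: 250 nM and 500 nM) in 50 mM Tris pH 8.0, 300 mM NaCl, 1 mM TCEP. Glutathione donor and nickel acceptor beads; 1 h, 37 °C, dark.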
The depositor's hits bear a star; u = inconclusive; x = no result shown; [ ] = another dose, or the depositor's remark. Most compounds without a hit are left out; they make up all but 5.4% or so of the library. Unless noted, the call rests on the fitted dose curve; in most records, active means well fitted curve in the direction sought with a large enough effect; inconclusive means small, poorly fitted or top-dose-only effect, or another doubt; inactive means no such curve, though single readings can be large; an effect the other way counts as inactive or inconclusive.

SMILES	CtBP-E1A blk	RORgamma inh	VP16 counter	p53 reactivation	Six1-Eya2 inh
C=CCc1cccc(/C=N/NC(=O)C[n+]2ccccc2)c1O	-91.1*	u	-11.3%	23.7%	-89.3*
COc1ccccc1NC(=S)NCCSc1ccc(C)cc1	-2.5	12.6µM*	11.2µM*	2.8%	-8.8
O=C(CCCSc1nc2ccccc2s1)NCc1ccco1	-1.8	14.1µM*	11.2µM*	9.5%	-4.0
O=C(NC(=S)Nc1cccnc1)c1cccc(Cl)c1	2.4	x	x	x	-6.6
COc1ccc(NC(=S)NC(=O)c2ccccc2Cl)cc1	x	6.31µM*	u	15.2%	-3.6
CCNCc1nc2cc(OC)c(OC)cc2c(=O)[nH]1	-7.4	-12.1%	3.5%	11.7%	-7.1
S=C(NCc1ccc2c(c1)OCO2)NC1CC1	-14.5	12.6µM*	u	1.9%	15.6
O=C(O)c1cc(-c2c[nH]c3ccccc23)nc2cc3ccccc3cc12	x	5.01µM*	-19.3%	19.4%	x
C(=C\c1ccccc1)/C=N/Nc1nncc(-c2ccccc2)n1	x	2.24µM*	3.16µM*	10.6%	x
CCOC(=O)COc1c(Cl)cc(C2NC(=S)NC(c3ccccc3)=C2C(C)=O)cc1OCC (configuration not stated)	5.5	3.55µM*	3.16µM*	-26.7%	8.7
Cc1ccc(OCc2n[nH]c(=S)n2-c2ccccc2)cc1C	4.6	2µM*	u	-1.1%	3.0
COc1ccc(CCNC(=S)NC(=O)c2cccc(Cl)c2)cc1OC	-22.1	11.2µM*	u	-0.8%	1.5
CC(C)(C)c1ccc(C(=O)NNc2cc(N3CCCCC3)nc(N3CCCCC3)n2)cc1	-11.2	-93.1%	-8.6%	0.9%	-8.9
CC(NC(=O)CSc1nc(=O)cc(N)n1-c1ccccc1)c1ccccc1 (configuration not stated)	1.2	6.8%	-5.5%	4.5%	3.7
COc1ccc(N=Nc2ccc(N)nc2N)cc1	u	0.6%	1.2%	u	u
COc1ccc(NC(=O)CNc2ccc(C#N)cc2)cc1	-12.0	1.9%	-6.5%	-3.5%	-0.6
O=S1(=O)N=C(Nc2nncs2)c2ccccc21	-11.5	u	10µM*	4.0%	-3.2
COC(=O)c1ccc(CN(C)S(=O)(=O)c2cccs2)cc1	0.1	10.4%	-6.9%	23.5%	11.3
COc1ccc(/C=C/C(=O)Oc2ccc(/C=N/NC(=O)c3ccccc3)cc2)cc1OC	-75.0*	-30.9%	2.9%	u	1.9
COc1ccccc1-c1cnc(C(O)c2ccc(SC)cc2)[nH]1 (configuration not stated)	-13.3	x	x	x	-13.2
Cn1c(=O)c2c(nc(NCC3CCCO3)n2Cc2ccccc2)n(C)c1=O (configuration not stated)	-0.7	u	4.8%	9.5%	3.4
O=C(NC(=S)Nc1ccc2oc(=O)ccc2c1)c1cccc(F)c1	-23.2	6.31µM*	1.0%	5.9%	-13.8
COc1ccc2[nH]cc(CCNc3ncnc4ccc(-c5ccccc5C#N)cc34)c2c1	x	u	-1.6%	x	x
CCN1CCN(C(=O)CN(c2ccc(F)cc2)S(=O)(=O)c2ccc(OC)c(OC)c2)CC1	2.7	-30.7%	-6.9%	14.1%	-0.1
COC(=O)c1ccc(CC(=O)c2ccc(O)cc2O)o1	11.0	0.6%	9.0%	7.0%	-2.9
SMILES	CtBP-E1A blk	RORgamma inh	VP16 counter	p53 reactivation	Six1-Eya2 inh
O=C(O)c1cccc(NC(=S)N/N=C/c2ccccn2)c1	x	4.47µM*	u	-10.5%	-76.0*
COC(=O)c1ccccc1-c1ccc(C(c2c(C)[nH][nH]c2=O)c2c(C)[nH][nH]c2=O)o1	-2.1	37.3%	-6.3%	5.2%	-1.5
CN1CCN(c2nc(-c3ccccc3O)nc3ccccc23)CC1	-1.6	8.91µM*	-14.3%	-10.6%	-4.3
Clc1ccc2nc(-c3ccc4c(c3)OCO4)cn2c1	-5.0	5.01µM*	8.91µM*	-4.4%	-8.9
Cc1cccc(-n2ncc3c(NNC(=O)c4ccco4)ncnc32)c1	-4.0	7.08µM*	7.94µM*	27.1%	2.4
O=[N+]([O-])c1ccc(Cl)c(/C=N/n2c(COc3ccccc3)n[nH]c2=S)c1	23.9	u	-1.7%	2.0%	9.4
O=C(Cn1cc(COc2ccc(Cl)c(Cl)c2)nn1)NS(=O)(=O)c1ccccc1C(F)(F)F	-5.3	x	x	x	2.4
COc1ccccc1Nc1cc(C)nc(Nc2ccccc2OC)n1	-1.3	x	x	-1.2%	-10.5
Cc1ccc(-n2c(SCC(=O)N3CCOCC3)nc(O)cc2=O)cc1	-10.7	-4.1%	-5.4%	13.0%	-24.2
Oc1c(Cl)cc(Cl)c2cccnc12	-90.3*	0.0794µM*	u	u	-90.4*
COc1cccc(Cn2c(=O)cnc3cnc(Oc4ccccc4)nc32)c1	x	-3.6%	-13.6%	x	x
CCOc1ccc(/C=N/Nc2ccc(Cl)nn2)c(O)c1	-29.9	1.58µM*	2µM*	10.8%	-22.2
COC(=O)C1=C(C(=O)OC)[C@@H]2N(Cc3ccccc3)c3ccccc3[C@@]23C[C@@H](C(=O)OC)N(C(=O)COCc2ccccc2)C3=N1	-2.9	u	u	-2.9%	-17.6
O=C(/C=C/c1ccccc1)NC(=S)Nc1ccc(N2CCOCC2)c(Cl)c1	-1.8	2.51µM*	u	-6.9%	7.5
COC(=O)NC(c1cccc(C)c1)[C@]1(C(C)=O)CCCC1=O (some centres not stated)	x	7.2%[10 µM]	-7.3%[10 µM]	x	x
CC(C(=O)O)c1ccc(N2Cc3ccccc3C2=O)cc1 (configuration not stated)	0.1	1.78µM*	3.98µM*	u	2.6
COc1ccc(/C(C)=N/Nc2nncc3ccccc23)cc1	1.2	u	-10.5%	u	-9.6
S=c1[nH]nc(C2CCCCC2)n1/N=C/C(Cl)=C\c1ccccc1	19.2	2µM*	5.62µM*	u	2.0
CCOc1cc(/C=N/Nc2nc(C)cc(=O)[nH]2)ccc1O	u	37.9%	-9.6%	9.0%	u
Cc1ccc(C(=O)C2CC2)c(C)c1	2.4	x	x	x	3.6
CC(Oc1ccccc1Cl)C(=O)Nc1ccc(S(=O)(=O)N2CCN(C)CC2)cc1 (configuration not stated)	3.4	x	x	x	18.7
CC(C)(C)C(=O)N1CCc2cc(-c3csc(N)n3)ccc21	23.8	12.6µM*	10µM*	-4.2%	4.1
O=C(c1cc[n+]([O-])cc1)N1CCCC(N2CCN(c3cccc(C(F)(F)F)c3)CC2)C1 (configuration not stated)	-8.8	1.26µM*	-65.5%	-30.6%	-4.1
O=C(Cn1cc(C(F)(F)F)cc(Cl)c1=O)NC1CCS(=O)(=O)C1 (configuration not stated)	x	x	x	2.0%	1.5

High-throughput results from PubChem.
